ChEMBL document CHEMBL3433997, “St. Jude Leishmania screening dataset” (2016)

Columns and labels:
Type in all cases: functional
[1] = target: Solute carrier family 2, facilitated glucose transporter member 1 (Homo sapiens) (UniProt P11166); assay: ST_JUDE_LEISH: Cytotoxicity at 2uM final concentration against transgenic Leishmania Mexicana promastigotes LmGLUT1 that are glucose transport deficient and complemented with the human glucose transporter GLUT1. Activity is measured by DNA content using SYBR green in vitro
Sequence of Solute carrier family 2, facilitated glucose transporter member 1 (Homo sapiens) (P11166 whole entry): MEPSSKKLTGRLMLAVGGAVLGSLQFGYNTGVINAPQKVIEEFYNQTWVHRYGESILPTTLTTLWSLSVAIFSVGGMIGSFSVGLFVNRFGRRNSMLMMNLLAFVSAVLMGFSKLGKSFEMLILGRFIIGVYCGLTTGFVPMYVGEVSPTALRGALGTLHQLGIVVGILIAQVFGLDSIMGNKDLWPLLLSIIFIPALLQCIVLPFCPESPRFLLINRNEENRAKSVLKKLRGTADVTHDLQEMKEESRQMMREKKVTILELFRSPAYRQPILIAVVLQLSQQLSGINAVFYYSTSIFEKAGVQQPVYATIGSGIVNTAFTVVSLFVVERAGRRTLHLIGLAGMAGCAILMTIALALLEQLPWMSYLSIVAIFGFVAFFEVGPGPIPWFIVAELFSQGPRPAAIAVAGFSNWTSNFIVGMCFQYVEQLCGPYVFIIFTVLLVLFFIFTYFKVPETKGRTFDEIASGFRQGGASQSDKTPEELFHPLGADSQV

[2] = target: Hexose transporter 1 (Plasmodium falciparum) (UniProt O97467); assay: ST_JUDE_LEISH: Cytotoxicity at 2uM final concentration against transgenic Leishmania Mexicana promastigotes LmPfHT that are glucose transport deficient and complemented with the Plasmodium falciparum hexose transporter. Activity is measured by DNA content using SYBR green in vitro
[3] = target: Glucose transporter (Leishmania mexicana) (UniProt O61059); assay: ST_JUDE_LEISH: Cytotoxicity at 2uM final concentration against transgenic Leishmania Mexicana promastigotes LmGT2 that are glucose transport deficient and complemented with the L. Mexicana glucose transporter 2. Activity is measured by DNA content using SYBR green in vitro

SMILES	inhibition [1] [%]	inhibition [2] [%]	inhibition [3] [%]
CC1CN(c2cnn(C/C=C/c3ccc(NC(=O)c4ccc(Cl)cc4)cc3)c(=O)c2Cl)CC(C)N1 (configuration not stated)	-0.22	-0.3	-1.49
CC(C)COc1ccc(Cl)cc1Cc1ccc(-c2nc3cc(N4CCN(C)CC4)ccc3[nH]2)o1	4.56	1.63	2.01
CN(CCCCCNC(=O)/C=C/c1ccc(Cl)c(Cl)c1)CCc1c[nH]c2ccccc12	20.6	20	12.6
COc1ccc(C(=O)CCC(=O)N(Cc2ccc(-c3ccc(CNCCc4ccc(S(C)(=O)=O)cc4)cn3)cc2)C2CCN(Cc3ccccc3)CC2)cc1F	4.03	5.85	2.72
COc1cc(OC)c(OC)cc1C=NN=c1cc(C)[nH]c2ccccc12	1.25	1.67	-1.17
O=C(C1CCCCC1)N1CCOC(CCN2CCC(c3ccccc3)CC2)(c2ccc(Cl)c(Cl)c2)C1 (configuration not stated)	15.2	16.1	13.5
CCN1CCN(c2cc(C)c3cc(NC(=O)c4ccc(OC)c([N+](=O)[O-])c4)ccc3n2)CC1	2.21	2.42	2.13
Cc1cccc2nc(-c3cccc(-c4ccc(NC(=O)CC5NC(=O)c6ccccc65)cc4)c3)[nH]c12 (configuration not stated)	8.73	9.29	7.01
Cc1cc(C)c(C)c(S(=O)(=O)N2CCCCC(c3ccc(F)c(F)c3)=N2)c1C	2.94	-0.61	6.62
COc1ccc2nccc(N3CCC(O)(CCNCc4ccc5c(n4)NC(=O)CS5)CC3)c2n1	7.13	8.14	7.92
COc1ccc2nccc([C@@H](O)CN3CCC(NCc4ccc5c(c4)NC(=O)CO5)CC3)c2c1	1.26	1.94	1.91
CCNc1cc(C(=O)N[C@@H](Cc2cccc(F)c2)[C@H](O)CNC(C)CCCC(C)C)cc(N2CCCCS2(=O)=O)c1 (some centres not stated)	1.15	2.92	1.42
CCc1ccccc1N1CCN(CCCCNC(=O)c2ccc(NC(=O)c3ccc(Cl)cc3)cc2)CC1	2.51	2.19	0.44
O=C(Nc1ccc(Cl)cc1)c1ccc(S(=O)(=O)NCC2CCN(CC3CCCCC3)CC2)cc1	2.97	1.04	1.4
COc1cc(CN=C(S)NN=C(C)c2ccccn2)cc(OC)c1OC	5.41	1.2	2.59
C=C(C)CSc1nc2c(c(=O)n1CCc1ccccc1)C1(CCCC1)Cc1ccccc1-2	5.95	5.36	5.02
CC(Cc1ccc(NC(=O)c2ccc(CNCCCCc3ccccc3)cc2)cc1)NCCc1cccc(Cl)c1 (configuration not stated)	106	102	105
O=C(Nc1ccc(OC2CCN(Cc3ccc(F)cc3)C2)c(Cl)c1)c1ccccc1 (configuration not stated)	8.62	9.58	4.94
CN(C)CCCNc1nccc(N(C)c2ccc(NC(=O)Nc3cc(C(F)(F)F)ccc3F)cc2)n1	1.93	-0.78	-0.59
Cc1cc(NCC(C)C)c2[nH]nc(-c3ccccc3)c2n1	2.41	3.39	1.69
CCNc1cc(C(=O)N[C@@H](Cc2ccccc2)[C@H](O)CNCc2ccc3c(c2)OCCO3)cc(N2CCCCS2(=O)=O)c1	0.98	1.25	1.57
Cc1cccc2nc(-c3cccc(-c4cccc(NC(=O)CC5NC(=O)c6ccccc65)c4)c3)[nH]c12 (configuration not stated)	0.82	1.34	3.21
N=C(N)NN=Cc1c2ccccc2c(Cl)c2cc(Cl)ccc12	62.5	26.4	29.3
CC(C)C(NC(=O)Cc1cccc2ccccc12)C(=O)Nc1cccc(C#N)c1 (configuration not stated)	2.08	3.27	2.76
